Assay [1] in a line: NCI Yeast Anticancer Drug Screen. Data for the rad50 strain (AID 155).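 Note: 0% = growth of vehicle-only cultures of the same strain.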 To be noted: S. cerevisiae rad50 strain growth inhibition; at 50.0 µM; hits give high values. An outline of the steps: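 Relative growth inhibition (compound vs vehicle) was measured in yeast with a defined repair-gene alteration.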
A short description of assay [2]: NCI Yeast Anticancer Drug Screen. Data for the mec2-1 strain (AID 157). The note with it: S. cerevisiae mec2-1 strain, at 50.0 µM, hits give high values. A digest of the protocol: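 Growth inhibition is read against vehicle-treated controls after compound exposure of the mec2-1 yeast strain, which is defective in DNA damage repair or cell cycle control.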
Assay [3] is described as follows: NCI Yeast Anticancer Drug Screen. Data for the sgs1 mgt1 strain (AID 161).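 Note: 0% = growth of cultures given vehicle only.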 The note with it: S. cerevisiae sgs1 mgt1 strain, at 50.0 µM, hits give high values. An outline of the steps: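 Growth of a repair-deficient yeast mutant was monitored after compound treatment and expressed as inhibition relative to vehicle-treated cultures.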
Assay [4] can be described thus: NCI Yeast Anticancer Drug Screen. Data for the cln2 rad14 strain (AID 165).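 Note: 0% = growth equal to vehicle treated cultures.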 To be noted: S. cerevisiae cln2 rad14 strain, at 50.0 µM, hits give high values. An outline of the steps: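 Growth inhibition, relative to vehicle-treated controls, is the read-out. The test organism is a yeast strain with defined genetic alterations, cln2 rad14.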
Assay [5] can be described thus: NCI Yeast Anticancer Drug Screen. Data for the bub3 strain (AID 167). The note with it: S. cerevisiae bub3 mutant strain, at 50.0 µM, hits give high values. An outline of the steps:
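Screening used yeast with an engineered genetic alteration affecting cell cycle control. Compound-exposed cultures were compared with vehicle cultures, and reduced growth was taken as inhibition.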

A short description of assay [6]: NCI Yeast Anticancer Drug Screen. Data for the mlh1 rad18 strain (AID 175). The note with it: S. cerevisiae mlh1 rad18 strain growth inhibition; at 50.0 µM; hits give high values. An outline of the steps: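 Cells of a genetically altered yeast strain, deficient in DNA damage repair, were treated with compound. Their growth was then compared with that of vehicle-treated cultures to give inhibition.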

In PubChem BioAssay (NCI) one finds growth inhibition data, which are given here for 20 molecules.

This is part of a sample that, as a whole, favours compounds with a hit. Of some 79,000 tested, about 15% had one in any assay. Values without a mark were called inactive. Active and inactive are the calls of the source. Cut-off read from the data, not from the text of the source: active = growth inhibition above about 70%; inactive = the rest.

As for `O=C1CS/C1=C/c1ccccc1`, the growth inhibition was 11.4% in assay [1]; -2.95% in assay [2]; -15.2% in assay [3]; -68.7% in assay [4]; -7.85% in assay [5]; -5.15% in assay [6].
On to `CC1CCC(=O)C(C(=O)CC2CC(=O)NC(=O)C2)C1` (stereo not given), for which the growth inhibition was 31.6% in assay [1]; 1.45% in assay [2]; 19.7% in assay [3]; -30.3% in assay [4]; 2.3% in assay [5]; 4.55% in assay [6].
As to `CCOC(=O)C1CCC2c3[nH]c4ccccc4c3CCN2C1=O` (stereo not given), the growth inhibition in assay [1] is -25.3%; in assay [2] it was -39.8%; in assay [3] it was -8.65%; in assay [4] it was 1.6%; in assay [5], 31.1%; in assay [6], -20.9%.
As for `CSc1ncnc2nn(C3OC(CO)C(O)C3O)cc12` (stereo not given), the growth inhibition in assay [1] was 8.1%; in assay [2], 5.85%; in assay [3] it was 6.25%; in assay [4] it was 8.4%; in assay [5] it was -9.6%; in assay [6], -5.4%.
Consider `CC(=O)OC1COC(n2cnc3c(N)ncnc32)C(OC(C)=O)C1OC(C)=O` (stereo not given), for which the growth inhibition in assay [1] is 5.3%; in assay [2] it was -5.15%; in assay [3], 2.3%; in assay [4], -26.1%; in assay [5], 1.2%; in assay [6] it was -4.2%.
In the case of `NC(=O)C1(C(N)=O)CC1`, the growth inhibition was 11.4% in assay [1]; 4.55% in assay [2]; -14.5% in assay [3]; -0.05% in assay [4]; -3.75% in assay [5]; 5.1% in assay [6].
`O=C1C(N=Nc2ccc(S(=O)(=O)Nc3ccccn3)cc2)C(=O)N(c2ccccc2)C(=S)N1c1ccccc1`: the growth inhibition in assay [1] is 8.8%; in assay [2], 6.1%; in assay [3], 8.25%; in assay [4], 18.3%; in assay [5], -1.25%; in assay [6], 23.6%.
In the case of `CC(=O)[O-].O=S(=O)(Nc1ncccn1)c1ccc(N=Cc2ccccc2O)cc1.O=S(=O)(Nc1ncccn1)c1ccc(N=Cc2ccccc2O)cc1.[Cu+2]`, the growth inhibition in assay [1] is -7.4%; in assay [2] it was -21.6%; in assay [3] it was -17.4%; in assay [4], -8.25%; in assay [5], -17.6%; in assay [6], -1.35%.
Take `CCOC(=O)c1cccc(NC(=O)CCl)c1`: the growth inhibition in assay [1] is 43.2%; in assay [2], 30.1%; in assay [3] it was 37.6%; in assay [4] it was 26%; in assay [5], 39.9%; in assay [6], 49.5%.
Regarding `COc1cccc(NC(=O)CC(=O)N2N=C(C)C(N=Nc3ccc(S(=O)(=O)c4ccc(N=NC5C(=O)N(C(=O)CC(=O)Nc6cccc(OC)c6)N=C5C)cc4)cc3)C2=O)c1` (stereo not given), the growth inhibition in assay [1] is 27.4%; in assay [2], 15.8%; in assay [3] it was 8.9%; in assay [4] it was -16.4%; in assay [5], -2%; in assay [6], 29.1%.
On to `CN(CCO)CCC1COc2ccccc2O1` (stereo not given), for which the growth inhibition was 2.1% in assay [1]; -29.6% in assay [2]; 0.25% in assay [3]; 12.1% in assay [4]; -1.05% in assay [5]; 1.25% in assay [6].
Regarding `O=C1NC2OC(CO)C(O)C(O1)C2O` (stereo not given), the growth inhibition is -9.7% in assay [1]; 19.4% in assay [2]; -24.9% in assay [3]; -5% in assay [4]; -28.8% in assay [5]; -25% in assay [6].
`C/C(=N/O)c1ccc[nH]1`: the growth inhibition was -3.6% in assay [1]; 9% in assay [2]; -5.5% in assay [3]; 20.1% in assay [4]; 13.2% in assay [5]; 0.3% in assay [6].
On to `COc1ccc2c(c1)OC(=O)C(S(=O)(=O)c1ccccc1)C2` (stereo not given), for which the growth inhibition in assay [1] is 6.25%; in assay [2], 14.6%; in assay [3] it was 6.65%; in assay [4], -3.55%; in assay [5], 1.2%; in assay [6], 7.55%.
Take `CCOC(=O)C(NC(C)=O)C(O)c1ccc(Cl)cc1Cl` (stereo not given): the growth inhibition in assay [1] is 18.4%; in assay [2], 3.4%; in assay [3], 0.05%; in assay [4] it was -45.9%; in assay [5] it was -9.4%; in assay [6], 19.7%.
Consider `CN1C/C(=C\C=C\c2ccccc2)C(=O)/C(=C/C=C/c2ccccc2)C1`, for which the growth inhibition in assay [1] is 66.7%; in assay [2] it was 16.9%; in assay [3], 14.8%; in assay [4], 11.8%; in assay [5] it was 11.2%; in assay [6] it was 0.2%.
As to `O=c1[nH]c(=O)c2ncn(-c3ccc(Cl)cc3)c2[nH]1`, the growth inhibition in assay [1] is -7.35%; in assay [2], -20.9%; in assay [3] it was 7.1%; in assay [4], -37.5%; in assay [5], -24.4%; in assay [6] it was -8.3%.
For the molecule `C[n+]1ccc2ccccc2c1C#N`, the growth inhibition was 2.55% in assay [1]; 10.6% in assay [2]; -3.75% in assay [3]; -0.35% in assay [4]; 0.35% in assay [5]; 14.9% in assay [6].
Regarding `CCOC(=O)c1cnc(SC)nc1Nc1ccc(Cl)cc1`, the growth inhibition is -13.8% in assay [1]; -9.4% in assay [2]; -6.55% in assay [3]; -8.65% in assay [4]; 0.55% in assay [5]; -31.2% in assay [6].
On to `CCCCCCCCCCCCCCCC(=O)NC(CCCCN)C(=O)NC(CCCCN)C(=O)OCC` (stereo not given), for which the growth inhibition was 77.9% (active) in assay [1]; 97% (active) in assay [2]; 68.9% in assay [3]; 94.5% (active) in assay [4]; 47.4% in assay [5]; 65.5% in assay [6].
